SMILES strings stand for the structures. ± gives the standard deviation of the averaged measurements.

The experiment deals with MDAMB436. As to the kind of experiment: cell proliferation (confluence) relative to DMSO control; higher = less growth inhibition. The conditions noted are these: 5 uM; 6 d. The procedure: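 Epigenetic chemical probe screen: 15 TNBC cell lines, 500 cells per well in 384-well plates, treated with 5 uM of each of 36 SGC probes for 6 d. Confluency was imaged by IncuCyte ZOOM and normalised to DMSO control wells. Four replicate wells per compound.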
The compound `CCCc1cc(C)[nH]c(=O)c1CNC(=O)c1cc(-c2ccnc(N3CCN(C)CC3)c2)cc2c1cnn2C(C)C` returned a cell proliferation of 90.2 ± 6.6%.

For `CCN(C(=O)CO)[C@H]1CN(/C(=N\C#N)Nc2cccc(OC(F)F)c2)N=C1c1ccc(Cl)c(Cl)c1`, the cell proliferation came out at 93.5 ± 3.8%.

As to `CCCc1cc(C)n(C)c(=O)c1CN(C)C(=O)c1cc(-c2ccc(N3CCN(C(C)C)CC3)nc2)cc2c1cnn2C(C)C`, the cell proliferation is 96.6 ± 3.2%.

`Cn1cc(CCn2cnc(-c3cnn(C)c3)c2-c2ccc(C#N)cc2)cn1` came in with a cell proliferation of 83.2 ± 14%.

For `CNCCN1CCC(OCc2ccccc2)CC1`, the cell proliferation worked out at 76.5 ± 6.8%.

The compound `COc1cc(C#N)ccc1S(=O)(=O)Nc1ccc2c(c1)cc(C)c(=O)n2C` gave a cell proliferation of 75.5 ± 5.1%.

In turn, `CCOC(=O)CCNc1cc(N2CCc3ccccc3CC2)nc(-c2ccccn2)n1` yielded a cell proliferation of 16.1 ± 3%.

`CCn1cc(-c2cccc(C(F)(F)F)c2)c2sc(C(=N)NC3CCS(=O)(=O)CC3)cc2c1=O`: the cell proliferation came out at 50.4 ± 30%.

`Cc1cc(=O)n(C)c2cc(N3C(=O)CC[C@H](NS(=O)(=O)CC(C)C)[C@H]3c3ccc(Cl)cc3)ccc12` gave a cell proliferation of 73.3 ± 14%.

The compound `COc1c(C)cc(NC(=O)c2nn(Cc3ccc(F)cc3)c3c2CN(C(=O)c2ccc[nH]2)C[C@]3(C)C(N)=O)cc1C` gave a cell proliferation of 69.4 ± 14%.

The compound `COc1ccc(CCc2nc3cc(-c4c(C)noc4C)ccc3n2C[C@H](C)N2CCOCC2)cc1Cl` had a cell proliferation of 57.3 ± 19%.

`COc1cc2c(NC3CCN(C(C)C)CC3)nc(C3CCCCC3)nc2cc1OCCCN1CCCC1` returned a cell proliferation of 99.08 ± 0.28%.

`COc1ccccc1S(=O)(=O)Nc1ccc2c(c1)CN(C)C(=O)N2` showed a cell proliferation of 57 ± 5.5%.

Take `CCCc1cc(C)[nH]c(=O)c1CNC(=O)c1cc(-c2ccc(N3CCN(C(C)C)CC3)nc2)cc2c1cnn2C(C)C`: the cell proliferation was 71.1 ± 4.1%.

`CCCOc1ccn2c(C(C)=O)cc(-c3ccccc3S(C)(=O)=O)c2c1` registered a cell proliferation of 81.7 ± 14%.

In the case of `O=C(NCC(=O)N1CCCC1)Nc1ccc2cnccc2c1`, the cell proliferation is 79.4 ± 7.8%.

`O=C([C@@H](Cc1cccc(C(F)(F)F)c1)NS(=O)(=O)c1cc(F)c2c(c1)CCNC2)N1CCCC1`: the cell proliferation came to 84.5 ± 12%.

`CC(C)N(CCCNC(=O)Nc1ccc(C(C)(C)C)cc1)C[C@H]1O[C@@H](n2cc(Br)c3c(N)ncnc32)[C@H](O)[C@@H]1O` yielded a cell proliferation of 90.4 ± 6.8%.

As to `CC(C)Oc1ccc(-c2c[nH]cc2CN(C)CCN)cc1`, the cell proliferation came to 59.9 ± 20%.

`CCOC(=O)CCNc1cc(N2CCc3ccccc3CC2)nc(-c2cccnc2)n1` registered a cell proliferation of 94.2 ± 5.3%.

As to `O=C(c1ccc(C(=O)N2CCC(N3CCCC3)CC2)c(Nc2ccccc2)c1)N1CCC(N2CCCC2)CC1`, the cell proliferation is 95.2 ± 2.8%.

Compound `Cc1nnc2c3ccccc3c(N[C@@H](C)[C@H](c3ccccc3)N(C)C)nn12` [L-moses] returned a cell proliferation of 80.8 ± 11%.

Compound `CCC(=O)N1CCOc2c(cc(-c3ccc(OC)c(OC)c3)cc2OC[C@H]2CCCN(C)C2)C1` had a cell proliferation of 72.3 ± 4.5%.

For the compound `CC[C@H](C)n1cc(C)c2c(C(=O)NCc3c(C)cc(C)[nH]c3=O)cc(-c3ccc(N4CCNCC4)nc3)cc21`, the cell proliferation came out at 89.7 ± 1.7%.

Compound `COc1ccccc1C(=O)Nc1cc2c(cc1N1CCCC1)n(C)c(=O)n2C` registered a cell proliferation of 77 ± 3.6%.

Regarding `CC(C)Oc1ccc(-c2c[nH]cc2CN(C)CCO)cc1`, the cell proliferation came to 84.9 ± 4.5%.

`CN(C)[C@H]1CN(C2CCc3cccc(F)c32)C[C@@H]1c1ccc(N2CCN(S(C)(=O)=O)CC2)cc1` (some centres not stated) returned a cell proliferation of 93.7 ± 2.8%.

`O=C(NC[C@H](O)CN1CCc2ccccc2C1)c1ccnc(NC2CCC2)c1`: the cell proliferation came to 57.5 ± 18%.

As to `COc1cc(-c2cn(C)c(=O)c3cnccc23)c(OC)cc1CN(C)C`, the cell proliferation was determined as 77.2 ± 7.8%.

In turn, `Clc1cc2c(NC3CCCC3)nnc(-c3ccncc3)c2cc1Cl` had a cell proliferation of 93.5 ± 1.4%.

In the case of `COc1cc2c(cc1OCCCN1CCCC1)N=C(N)C21CCC1`, the cell proliferation is 95.3 ± 6%.

In turn, `O=C(/C=C/N1C[C@H]2C[C@@H]1CN2c1ccccn1)c1ccccc1O` had a cell proliferation of 95.4 ± 3.6%.

For the origin of these results see the supplement of paper PMC9337992.
